Among all 4,000 compounds or so, about 15 (0.4%) were called active.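 How the source made its calls: active means calcium fluorescence ratio, averaged over duplicates, at least 3 SD of the buffer-well ratio, meaning a nonspecific response in receptor-free cells; inactive means the rest.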 The list is a sample of the results.
test: nonspecific Ca2+ flux in HEK293 lacking MrgX1 – cell-based, Fluo-4 calcium flux, duplicate, counter-screen for MrgX1 allosteric activator project, primary screen (AID 624114); settings: parental HEK293 calcium flux, Fluo-4 fluorescence ratio; at 10 µM

Row | Structure (SMILES) | outcome
1 | COc1ccc(C(=O)Nc2c(N)nc(SCC(=O)N3CCC(C)CC3)[nH]c2=O)cc1OC | inactive
2 | CCOc1cc(-c2conc2N)cc(OCC)c1OCC | inactive
3 | O=C1CCCN1CCCNC(=S)Nc1ccc(F)c(Cl)c1 | inactive
4 | COc1ccc(C(=O)NNC(=S)NC(=O)c2ccccc2)cc1 | inactive
5 | Nc1ccc(Oc2ccc(Cl)cc2)cc1 | inactive
6 | CN(CC(=O)Nc1ccccc1Cl)C(=O)COc1cccc2c1OC(C)(C)C2 | inactive
7 | CCOc1ccc2nc(/N=C/c3nc(-c4ccccc4)oc3O)sc2c1 | inactive
8 | FC(F)(F)c1cc(-c2cccs2)nc(NCc2ccco2)n1 | inactive
9 | O=C(CSc1c2c(nc3ccc(Cl)cc13)CCCC2)NCc1ccco1 | inactive
10 | COc1ccc(Nc2nc(-c3cccnc3)nc3ccccc23)cn1 | inactive
11 | CN(C)CCn1c(=S)[nH]c2ccc(Cl)cc2c1=O | inactive
12 | COC(=O)c1sccc1NS(=O)(=O)c1ccc(F)cc1F | inactive
13 | COc1ccc2c(c1)OC(O)(C(F)(F)C(F)F)CC2=O (stereo unspecified) | inactive
14 | CC(C)NC(=S)Nc1cccc2cnccc12 | inactive
15 | C=CCNC(=O)c1cc(-c2ccccc2O)on1 | inactive
16 | O=C(Nc1ccccc1N1CCCCC1)c1ccc2nccnc2c1 | inactive
17 | Cc1ccc2c(c1)c1ncnc(N3CCc4ccccc4C3)c1n2C | inactive
18 | CCc1ccc2nc3sc(C(=O)Nc4nnc(CC)s4)c(N)c3cc2c1 | inactive
19 | COc1ccc(C(=O)NC(=S)NNC(=O)c2c(-c3ccccc3)noc2C)cc1 | inactive
20 | COc1ccccc1N(CC(=O)N1CCCCC1)S(=O)(=O)c1ccccc1 | inactive
21 | CC(C)OCCCNc1ncnc2c1[nH]c1ccc(F)cc12 | inactive
22 | COc1cc(CCC(=O)Nc2ccncc2Cl)cc(OC)c1OC | inactive
23 | CCCc1[nH]nc2c1C(c1ccc(Br)s1)C(C#N)=C(N)O2 (stereo unspecified) | inactive
24 | O=C(Cc1ccccn1)c1ccc(O)cc1O | inactive

Row | Structure (SMILES) | outcome
25 | Cc1cccn2c(=O)c(/C=C3\SC(=S)N(CC(C)C)C3=O)c(NCCCOC(C)C)nc12 | inactive
26 | O=C(Nc1ccccc1N1CCOCC1)c1csc2c1CCCC2 | inactive
27 | Brc1ccccc1C1Nc2cccc3cccc(c23)N1 | inactive
28 | Cc1ccc(NC2(C#N)C(=O)Nc3ccccc32)cc1 (stereo unspecified) | inactive
29 | Cc1nccn1CCC1CCCCN1C(=O)CCc1nnc(-c2ccsc2)o1 (stereo unspecified) | inactive
30 | OCc1ccc(OCCCOc2cccc3cccnc23)cc1 | inactive
31 | COc1ccc(NC(=O)c2cc(-c3ccc(C)o3)nc3ccccc23)cc1 | inactive
32 | CN1/C(=C\C=C2\N=C(c3ccc(F)cc3)OC2=O)C(C)(C)c2ccccc21 | inactive
33 | COc1cc(C)c(C)cc1S(=O)(=O)N1CCCc2ccccc21 | inactive
34 | Cc1ccc(CS(=O)(=O)c2ncc(Cl)c(C(=O)Nc3nnc(C)s3)n2)cc1 | inactive
35 | O=C(Nc1nnc(-c2ccccc2)o1)c1cc(-c2cccs2)nc2ccccc12 | inactive
36 | COC(=O)Cn1c(O)c(N=NC(=O)OC)c2ccccc21 | inactive
37 | CN(c1cccc(NC(=O)Nc2ccc(Cl)cc2)c1)S(C)(=O)=O | inactive
38 | CCc1cc(=O)oc2cc(C)cc(OCC(=O)N3CCC[C@@H]3C(=O)O)c12 | inactive
39 | CCOC(=O)c1c(C)[nH]c(=S)c(C#N)c1-c1ccccc1 | inactive
40 | CCOc1ccccc1C1CC(c2ccc(Cl)cc2)Nc2nc(N)nn21 (stereo unspecified) | inactive
41 | Cc1c(C(=O)N2CCCc3ccccc32)sc2nc(-c3ccccc3)cn12 | inactive
42 | O=C(Cc1nc2ccccc2[nH]c1=O)c1ccc(Cl)cc1 | inactive
43 | COc1cc(C2/C(=C(\O)c3ccc4c(c3)CC(C)O4)C(=O)C(=O)N2Cc2ccco2)ccc1O (stereo unspecified) | inactive
44 | CCc1nnc(NC(=O)CSc2nc3c(c(=O)n2-c2ccccc2OC)SCC3)s1 | inactive
45 | N=C(N)SCc1cccc2ccccc12 | inactive
46 | CCCCC(=O)NNC(=S)NC(=O)C(c1ccccc1)c1ccccc1 | inactive
47 | Cc1occc1C(=O)Nc1nnc(-c2ccncc2)s1 | inactive
48 | Cc1ccc2nc(-c3ccc(NC(=O)c4cccnc4)cc3)oc2c1 | inactive

Row | Structure (SMILES) | outcome
49 | COCCNC(=O)C1CCN(S(=O)(=O)c2ccc3c(c2)OCCO3)CC1 | inactive
50 | CCN(CC)c1ccc(C2C3CCCCC3(O)CCN2CC(=O)Nc2ccccc2)cc1 (stereo unspecified) | inactive
51 | COC(=O)c1c(NC(=O)CN(c2ccc(C)c(C)c2)S(C)(=O)=O)sc2c1CCCC2 | inactive
52 | CC(C)(C)Nc1c(-c2cccs2)nc2ccccn12 | inactive
53 | Cc1onc(-c2ccccc2)c1C(=O)NNC(=S)NC(=O)c1ccc(F)cc1 | inactive
54 | COc1cccc(CCNC(=O)COc2cccc3c2OC(C)(C)C3)c1 | inactive
55 | COc1ccc(-n2c(SCC(=O)NCc3ccco3)nnc2-c2c[nH]c3ccccc23)cc1 | inactive
56 | CCS(=O)(=O)c1ccc2c(c1)N(S(=O)(=O)c1ccccc1)CC(C(=O)O)O2 (stereo unspecified) | inactive
57 | Cc1nn(C(=O)c2ccoc2C)c(N)c1-c1ccccc1 | inactive
58 | O=C(COC(=O)C1CCN(S(=O)(=O)c2ccc3c(c2)OCCO3)CC1)Nc1ccccc1OC(F)F | inactive
59 | CC(=O)N(C)c1ccc(NC(=O)C(F)(F)F)cc1 | inactive
60 | O=C(CC(O)(C(F)(F)F)C(F)(F)F)Nc1ccc(Cl)c(Cl)c1 | inactive
61 | O=C(CCN1CCc2ccccc2C(O)(c2ccccc2)C1)c1ccc2c(c1)OCCO2 (stereo unspecified) | inactive
62 | COc1ccc(C2SCCN2S(=O)(=O)c2ccccc2)cc1OC (stereo unspecified) | inactive
63 | CCc1cc2c(SCC(=O)Nc3ncc(Cl)c(C)c3Cl)ncnc2s1 | inactive
64 | CCOC(=O)c1c(NC(=O)CNC2CCCc3ccccc32)sc(C(N)=O)c1C (stereo unspecified) | inactive
65 | O=S(=O)(c1ccc2ccccc2c1)N1CCN(S(=O)(=O)N2CCOCC2)CC1 | inactive
66 | Cc1cc(=O)oc2cc(NC(=O)C3CC(=O)N(Cc4ccccc4)C3)ccc12 (stereo unspecified) | inactive
67 | CCN(C(=O)CSc1nnc2ccccn12)C1CCS(=O)(=O)C1 (stereo unspecified) | inactive
68 | CC(=O)N(C1=C(Cl)C(=O)c2ccccc2C1=O)c1ccc(C(=O)O)cc1 | inactive
69 | COc1ccc(C(=O)CSc2n[nH]c(N)n2)cc1 | inactive
70 | O=C(Nc1ccccc1)c1nnsc1S(=O)(=O)c1ccc(Cl)cc1 | inactive
71 | Cc1ccc2cc(/C=N/Nc3ccc(C(=O)O)cc3)c(Cl)nc2c1 | inactive

Source: PubChem BioAssay AID624114 (Johns Hopkins Ion Channel Center, 2012)
